Most compounds without a hit are left out; they make up all but 5.9% or so of the library.
S2 tox: reduces viability in counter-screen for ATXN expression inhibitors | Potency, µM (series often up to 56.7 µM), hits mostly cytotoxic | 400,000 compounds, 0.49% hits | S2 cells (HEK-293 line with an ATXN2-luciferase reporter) viability, CellTiter-Fluor protease fluorescence, 24 h | AID 651635; also: nearly all actives have a fitted effect of over 40% in size
KB-3-1 tox: KB-3-1 parental cell cytotoxicity | KB-3-1 viability, CellTiter-Glo ATP luminescence, 72 h | Potency, µM (series often up to 46.1 µM), actives largely listed as cytotoxic | 400,000 compounds, 1.4% hits; also: % is scaled to controls: 0 for no effect and ±100 for the full control effect; nearly all actives have a fitted effect of over 60% in size
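Cells are dispensed, compounds pinned in, plates held at 37 °C for 72 h, then CellTiter-Glo is added and luminescence read after 10 minutes. Cell line: parental KB-3-1 in phenol-red-free DMEM, 10% FBS.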
ATXN2 expr inh: reduces ATXN2 reporter expression in HEK-293 cells; HEK-293 ATXN2-luciferase reporter, luminescence, 24 h; Potency, µM (titrated, usually from 57 µM), inactives show at the top dose activity change, negative = inhibition, hits mostly inhibitors; 360,000 compounds, 0.72% hits; AID 1745845; also: % is scaled to controls: 0 for no effect and ±100 for the full control effect; nearly all actives have a fitted effect of over 55% in size
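qHTS (up to 57 uM final) was run with 24 h compound exposure of reporter cells at 37 °C. Each well was multiplexed: SteadyGlo luminescence measured ATXN2-luciferase expression after a fluorogenic Gly-Phe-AFC viability readout (25 uM final).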
TGFb SMAD3 inh: TGF-b pathway inhibition; HepG2 CAGA-GFP TGF-b/SMAD3 reporter, GFP fluorescence, 18 h; TGF-beta stimulated, 500 pg/mL final; Potency, µM (top dose mostly 46.1 µM), for the others: at the top dose activity, negative = inhibition, usual class: inhibitors; 410,000 compounds, 1.2% hits; AID 588855; also: % is scaled to controls: 0 for no effect and ±100 for the full control effect; nearly all actives have a fitted effect of over 65% in size
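Read-out: total well GFP (ex488/em500-530) summed from mean per-cell fluorescence. Cells: HEPG2 CAGA-GFP, 1% FBS DMEM, 18 h at 37 degrees C with 500 pg/mL final TGF-beta. Unstimulated wells served as the full-inhibition control; stimulated DMSO wells = 0%.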
KB-V1 cytotox: KB-V1 MDR subline cytotoxicity | 400,000 compounds, 3.4% hits | Potency, µM (top dose mostly 46.1 µM), usual class: cytotoxic | KB-V1 MDR cells viability, CellTiter-Glo, 72 h | AID 1347076; also: % is scaled to controls: 0 for no effect and ±100 for the full control effect; nearly all actives have a fitted effect of over 60% in size
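Luminescent ATP read-out (CellTiter-Glo, 10 min) measures survival of drug-selected KB-V1 MDR cells after 72 h, 37 degrees C compound exposure. Medium: phenol-red-free DMEM, 10% FBS. Values from fitted concentration-response curves.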
HepG2 viability: HepG2 cytotoxicity, counter-screen for TGF-b inhibitors; HepG2 CAGA-GFP viability, ATP luminescence, 18 h; Potency, µM (titrated, usually from 46.1 µM), without a hit: top-dose activity change, negative = cytotoxicity, most hits filed as cytotoxic; 410,000 compounds, 0.76% hits; AID 588856
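HepG2 CAGA-GFP cells (1000/well, DMEM with 1% FBS) received compound, then TGF-beta at 500 pg/mL final, and were incubated 18 hours at 37 degrees C. Viability was read by CellTiter-Glo luminescence. Media-only wells were set as complete cell-killing and DMSO as no toxicity.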
The depositor's hits bear a star; i = inactive; u = inconclusive; x = not tested or not shown; [ ] = dose if it differs, or a comment. Calls follow the shape of the dose curve; as a rule, active = well fitted curve in the direction sought with a large enough effect; inconclusive = small, poorly fitted or top-dose-only effect, or another doubt; inactive = no such curve, though single readings can be large; an effect the other way counts as inactive or inconclusive. Potency is read from the fitted curve at half-maximal effect.

SMILES	S2 tox	KB-3-1 tox	ATXN2 expr inh	TGFb SMAD3 inh	KB-V1 cytotox	HepG2 viability
Cc1ccc(-c2cn3c4c(=O)n(C)c(=O)n(C)c4nc3n2-c2cccc(Cl)c2)cc1	i	i	16%	3%	u	-8%
CC(C)CCC(CCNCc1ccccn1)c1ccc(Cl)cc1 (stereo not given)	i	u	-37%	0%	10µM*	20µM*
Cc1cc(NCCC(C)C)n2nc(C)c(-c3ccccc3)c2n1	i	i	12%	2%	21µM*	-29%
O=C(NCCCO)c1c(O)c2cccc3c2n(c1=O)CCC3	i	5.8µM*	0%	-12%	12µM*	-16%
COc1cc2ccccc2cc1C(=O)Nc1ccc2oc(-c3cc(Br)ccc3Cl)nc2c1	i	i	-2%	-11%	i	19%
Cc1nn(C)c2c1c(-c1ccccc1)cc(=O)n2CC(=O)NC(C)(C)C	i	i	-22%	-6%	i	3%
CC1(C)Oc2ccc(C(=O)N3CCCC3)cc2N(CC(=O)NCc2ccccc2)C1=O	i	i	8%	9%	i	-2%
Cc1cccc(N2CCN(C(=O)NC3CCCCC3)CC2C)c1 (stereo not given)	u	i	22µM*	-1%	i	-10%
Cc1ccc(S(=O)(=O)c2c(C)cc(C)nc2Cl)cc1	i	i	0%	-27%	13µM*	1%
COCCn1c(SCC(=O)Nc2ccc(Br)cc2)nc2c([nH]c3ccccc32)c1=O	i	i	-9%	5%	u	-8%
Cc1nc2ccccc2n1CC(=O)NCc1ccccc1	i	u	-13%	-3%	6.5µM*	-4%
Cc1[nH]c2ccc(F)cc2c1CCNC(=O)c1cc2cc(Cl)ccc2oc1=O	i	i	5%	8%	i	0%
O=C(NC1CCCCC1)c1n[nH]c2c1CCCCC2	i	u	10µM*	16%	i	-49%
Cc1ccccc1Nc1c(-c2ccncc2)nc2ccc(Cl)cn12	u	i	-4%	16µM*	i	18µM*
COc1cccc(CN2CCN(c3cccc(C(F)(F)F)c3)CC2)c1OC	i	i	-22%	u	21µM*	-42%
Cc1cc2cc(CN(Cc3cccs3)S(=O)(=O)c3ccc4c(c3)OCCO4)c(=O)[nH]c2cc1C	i	i	-4%	u	i	16%
COc1cc(OC)c(OC)cc1CNC(=O)c1ccc(S(=O)(=O)N2CC(C)OC(C)C2)cc1 (stereo not given)	i	i	-5%	2%	i	5%
Cc1cc(/C=C(\C#N)C(=O)NCCc2c[nH]c3ccccc23)c(C)n1C	i	i	-25%	0%	i	-23%
COc1ccc(-c2cn[nH]c2-c2ccc(OCc3ccc([N+](=O)[O-])cc3)cc2O)cc1	u	u	-8%	u	3.7µM*	-96%
CC(=O)C1=C(C)NC(SCC(N)=O)=C(C#N)C1c1ccco1 (stereo not given)	i	i	10%	5%	u	0%
Cc1cc(NC(=O)CCCSc2nc(-c3ccco3)cc(C(F)(F)F)n2)n(-c2ccccc2)n1	i	i	-15%	u	2.9µM*	-9%
CCn1c(SCC(=O)Nc2ccc(C)c(C)c2)nnc1-c1nonc1NC(C)=O	i	i	-3%	-16%	i	-4%
Cc1onc(-c2ccccc2Cl)c1C(=O)Nc1nnc(C2CCCCC2)s1	x	i	x	-22%	i	-20%
O=C(CSc1nnc(NC(=O)c2ccco2)s1)NC1CCCCC1	i	i	4%	36%	23µM*	-9%
CSc1ccc(/C=C/c2cc(=O)c3ccccc3[nH]2)cc1	i	i	6%	u	3.7µM*	-35%
SMILES	S2 tox	KB-3-1 tox	ATXN2 expr inh	TGFb SMAD3 inh	KB-V1 cytotox	HepG2 viability
O=C(Cc1ccc(-n2cccc2)cc1)NCc1cccs1	i	1.6µM*	-15%	u	1.2µM*	-12%
CCN(CC)S(=O)(=O)c1cccc(-c2nnc(SC(C)C(=O)NCCC3=CCCCC3)o2)c1 (stereo not given)	i	u	-17%	-15%	10µM*	-6%
COc1cccc(-n2c(=O)c3c4c(sc3n(Cc3ccccc3C#N)c2=O)CCCC4)c1	i	i	11%	-4%	i	-2%
Cc1nnc(N=c2ssnc2Cl)o1	u	u	u	2.5µM*	i	-40%
C=C(Br)COC(c1ccco1)[C@H](Cc1ccccc1)NC(=O)OC(C)(C)C (stereo not given in full)	x	u	x	u	u	-28%
COc1ccc(NC(=O)C2Cc3c(-c4ccc(Cl)cc4)ccnc3O2)cn1 (stereo not given)	3.5µM*	i	u	5%	u	1%
CCN1C(=O)C(Cc2nc3ccccc3c(=O)n2-c2ccc(OC)cc2)c2ccccc21 (stereo not given)	u	i	-9%	16%	i	-1%
CCc1ccc(/C=C/C(=O)c2ccc(N3CCOCC3)cc2)cc1	i	u	5%	-9%	i	-26%
COc1cccc(N2CCN(S(=O)(=O)c3ccc(-c4cc(C(F)(F)F)on4)s3)CC2)c1	x	x	x	-19%	x	-3%

Compound activity as filed in PubChem BioAssay.
